For test [1], the system named is Wnt5a (protein binding on small-molecule microarray). Description: Wnt5a binders on small-molecule microarray, primary screen, biophysical, 635/667 nm fluorescence (AID 1142).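 Further: fluorescence read at 667 nm with signal to noise per printed feature.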 The settings on record: 635 nm fluorescence, higher = more signal.
A short description of test [2]: cell viability in Huh7 cells, primary screen, cytotoxicity control for HCV replication inhibitor project, CellTiter-Glo luminescence, basal, 48 h (AID 1143).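 Further: Huh7 hepatoma cells carrying a hepatitis C replication reporter with no stimulus; test concentration not given here.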 The settings on record: Huh7 HCV replicon, higher = more signal, called active from +8 up or from −8 down.
The nature of test [3]: P. aeruginosa biofilm formation inhibitors, primary screen, PAO1 strain, BacTiter-Glo luminescence, LB-PBS (AID 1144). The settings on record: 12 h, higher = more signal.
Test [4] can be described thus: CREB reporter modulators without forskolin, primary screen, cell-based, PC12, CRE-LacZ reporter, unstimulated (AID 1145). The settings on record: no forskolin, luminescence, 4.5 h, higher = more signal, called active from +8 up or from −8 down.
Test [5] in a line: CREB reporter modulators under forskolin, primary screen, cell-based, PC12, CRE-LacZ reporter, forskolin-stimulated (AID 1146).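 Further: PC12 cells with 6xCRE LacZ reporter stimulated by forskolin 10 µM; beta-galactosidase reporter signal reflecting CREB driven transcription.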 The following applies: luminescence, 4.5 h, higher = more signal, called active from +8 up or from −8 down.
The target of test [6] is Streptavidin (Streptomyces avidinii) (UniProt P22629). Kind of test: streptavidin binders on small-molecule microarray, primary screen, artefact control for SMM compound annotation, biophysical, 635/667 nm fluorescence (AID 1147).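 Further: signal reflects streptavidin binding to arrayed compounds as a control protein.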 The following applies: streptavidin binding, higher = more signal.
Test [7] can be described thus: small-molecule binders of probe aInhba, primary screen, biochemical, small-molecule microarray, 635/667 nm fluorescence (AID 1148).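 Further: score merges 667nm spot fluorescence with signal-to-noise for antibody binding to printed compounds.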 The following applies: higher = more signal.
In test [8] the target is Torsin-1A (Homo sapiens) (UniProt O14656). Kind of test: torsin A binders from cell lysate, primary screen, small-molecule microarray, wild-type, 635/667 nm (AID 1149). The following applies: COS7 hTOR1A-WT lysate, 635 nm fluorescence, higher = more signal.
Test [9] shares this target. Description: small-molecule binders of mutant TOR1A in lysate, primary screen, cell lysate, small-molecule microarray, COS7 lysate, 635/667 nm fluorescence (AID 1150).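 Further: score pools 667 nm emission and signal to noise measuring lysate protein binding.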 The following applies: COS7 hTOR1A mutant lysate, 635 nm fluorescence, higher = more signal.
In test [10] the test system is Sonic hedgehog protein (Shh). Kind of test: small-molecule binders of Shh protein, primary screen, biochemical, small-molecule microarray, 635/667 nm fluorescence (AID 1151).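 Further: Shh protein binding to compounds spotted on small-molecule microarray slides; score combines spot fluorescence intensity with signal-to-noise across triplicate slides.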 The settings on record: small-molecule microarray binding, 635 nm fluorescence; higher = more signal.

Active and inactive are the calls of the source. Unless noted, how the calls were made is not given here.

Torsin-1A (Homo sapiens), sequence (O14656 whole entry, looked up): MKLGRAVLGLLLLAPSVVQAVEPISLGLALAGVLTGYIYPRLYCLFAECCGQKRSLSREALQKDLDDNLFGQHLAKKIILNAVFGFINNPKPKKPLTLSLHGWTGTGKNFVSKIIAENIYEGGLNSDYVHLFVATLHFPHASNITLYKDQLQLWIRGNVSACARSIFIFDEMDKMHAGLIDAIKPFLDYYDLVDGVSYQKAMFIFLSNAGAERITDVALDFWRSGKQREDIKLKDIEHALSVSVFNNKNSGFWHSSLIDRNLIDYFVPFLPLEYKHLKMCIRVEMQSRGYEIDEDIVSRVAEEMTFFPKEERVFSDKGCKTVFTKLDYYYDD
Streptavidin (Streptomyces avidinii), sequence (P22629 whole entry, looked up): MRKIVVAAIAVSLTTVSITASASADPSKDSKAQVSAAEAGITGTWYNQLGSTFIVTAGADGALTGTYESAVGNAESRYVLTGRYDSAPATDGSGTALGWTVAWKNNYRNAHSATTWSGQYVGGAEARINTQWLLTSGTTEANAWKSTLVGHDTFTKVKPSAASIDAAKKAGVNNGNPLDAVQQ

On to `COC(=O)[C@@]1(Cc2ccc(OC)cc2)[C@H]2c3cc(C(=O)N(C)C)n(CCc4ccccn4)c3C[C@H]2CN1C(=O)c1ccccc1`, for which the composite z-score in test [1] was 1.19; in test [6], 1.86; in [7] it was 1.17; in the test with Torsin-1A (Homo sapiens) [8] it was -0.128; with Torsin-1A (Homo sapiens) [9], 1.04; in [10], -0.127. The z-score in test [2] is -2.18 (inactive); in test [3] it was 0.165 (inactive); in test [4], 1.92 (inactive); in test [5], 0.577 (inactive).
With `COC(=O)[C@@]1(CCS(=O)(=O)c2ccccc2)N=C(c2ccc(OCCCO)cc2)O[C@H]1c1ccccc1CN=[N+]=[N-]`, the composite z-score in [1] is 0.351; in test [6], 0.415; in [7], 0.0808; in the test with Torsin-1A (Homo sapiens) [8] it was 0.252; with Torsin-1A (Homo sapiens) [9], 0.869; in test [10], 0.281. The z-score in [2] was -2.7 (inactive); in [3], 0.945 (inactive); in test [4], 1.38 (inactive); in [5], -1.43 (inactive).
As to `C=C(CCCC)C(=O)CC[C@@H](OC(=O)c1ccccc1-c1ccccc1C(=O)O)c1ccc(OCCO)cc1`, the composite z-score in test [1] is 0.27; in [6], -0.074; in test [7], -0.128; with Torsin-1A (Homo sapiens) [8] it was 0.803; with Torsin-1A (Homo sapiens) [9], 0.427; in [10], 0.586. In addition, the z-score in [2] was 0.142 (inactive); in test [3], -0.385 (inactive); in [4], -0.336 (inactive); in [5] it was 1.8 (inactive).
With `O=C(CS)NCCCCCCNC(=O)[C@@H]1C[C@@H]2C(=O)NCC(=O)N2[C@@H]1c1cccc(OCCO)c1`, the composite z-score was 0.136 in test [1]; 0.0478 in test [6]; -0.613 in [7]; 1.29 in the test with Torsin-1A (Homo sapiens) [8]; 1.28 with Torsin-1A (Homo sapiens) [9]; 0.88 in test [10]. The z-score in [2] is 0.429 (inactive); in test [3], -0.865 (inactive); in test [4] it was -0.252 (inactive); in test [5] it was -0.695 (inactive).
`O=C1[C@@]23C=C(Br)[C@H](C[C@@H]2CCOC3)[C@@]12CO2`: the composite z-score in test [1] is -0.0248; in test [6], 0.365; in test [7], 0.0792; with Torsin-1A (Homo sapiens) [8] it was 0.441; with Torsin-1A (Homo sapiens) [9] it was 0.219; in test [10], 0.534. The z-score in test [2] was 0.35 (inactive); in test [3] it was 0.725 (inactive); in test [4] it was 0.221 (inactive); in test [5] it was 0.767 (inactive).
On to `O=C1C[C@]2(c3ccc([N+](=O)[O-])cc3)C(=O)N(CC(F)(F)F)c3cc(CO)ccc3[C@H]2N1C1CCCCC1`, for which the composite z-score was -0.446 in test [1]; -0.463 in test [6]; -0.0598 in [7]; -0.628 with Torsin-1A (Homo sapiens) [8]; -0.611 with Torsin-1A (Homo sapiens) [9]; -0.444 in test [10]. Moreover, the z-score was 0.465 (inactive) in test [2], 1.43 (inactive) in [3], -0.412 (inactive) in test [4] and -0.496 (inactive) in test [5].
On to `CCOC(=O)C[C@H]1[C@H](OC(=O)c2ccc(C(=O)c3ccccc3)cc2)[C@@H](NC(=O)c2ccccc2)c2cc(OCCCO)ccc2N1C(=O)c1ccc2ccccc2n1`, for which the composite z-score in test [1] is 0.152; in test [6] it was 1.22; in test [7] it was -0.0468; in the test with Torsin-1A (Homo sapiens) [8], 0.478; in the test with Torsin-1A (Homo sapiens) [9] it was 0.179; in [10] it was -0.25. The z-score in test [2] was -0.0123 (inactive); in test [3], 0.0501 (inactive); in test [4], 3.66 (inactive); in test [5] it was -0.712 (inactive).
`COC(=O)[C@@]1(Cc2ccc(F)cc2)[C@H]2c3cc(C(=O)N4CCCC4)n(Cc4ccc(S(C)(=O)=O)cc4)c3C[C@H]2CN1C(=O)c1ccccc1`: the composite z-score is 0.196 in [1]; 1.19 in test [6]; 0.864 in [7]; 0.181 in the test with Torsin-1A (Homo sapiens) [8]; 0.861 with Torsin-1A (Homo sapiens) [9]; -0.716 in [10]. Moreover, the z-score in [2] is -1.71 (inactive); in test [3] it was 0.53 (inactive); in [4], 0.39 (inactive); in [5], 0.363 (inactive).
On to `CN1C(=O)C2C=CC(C(O)c3ccc([N+](=O)[O-])cc3)N(N3CCCCC3)C2C1=O` (stereo not given), for which the composite z-score in test [1] was 0.466; in test [6], 0.901; in test [7], 0.464; in the test with Torsin-1A (Homo sapiens) [8] it was 0.319; with Torsin-1A (Homo sapiens) [9], 0.603; in test [10] it was -0.041. In addition, the z-score in [2] was 0.576 (inactive); in test [3], -0.711 (inactive); in test [4], 1.01 (inactive); in test [5], 0.316 (inactive).
On to `NC(=O)N1C(=O)C2C(C1=O)C1C=C(c3ccc(CO)cc3)C2C(c2cccs2)N1Cc1cccc(OC(F)(F)F)c1` (stereo not given), for which the composite z-score amounted to 0.24 in test [1]; 0.514 in test [6]; 0.29 in test [7]; 0.635 with Torsin-1A (Homo sapiens) [8]; 0.522 with Torsin-1A (Homo sapiens) [9]; 0.235 in [10]. Moreover, the z-score was -3.63 (inactive) in test [2], 0.945 (inactive) in test [3], 1.08 (inactive) in test [4] and -1.58 (inactive) in [5].
`COCCOC(=O)N1C(=O)[C@@]2(c3cc(C#Cc4ccc(OC)cc4)ccc31)[C@H](c1ccc(O)cc1)N1[C@H](c3ccccc3)[C@H](c3ccccc3)OC(=O)[C@H]1[C@@H]2C(=O)N1CCc2cc(OC)c(OC)cc2C1`: the composite z-score was 0.164 in test [1]; 1.25 in test [6]; 0.0317 in test [7]; 0.807 with Torsin-1A (Homo sapiens) [8]; 0.964 in the test with Torsin-1A (Homo sapiens) [9]; 0.643 in test [10]. Further, the z-score in test [2] is -1.93 (inactive); in [3], -1.57 (inactive); in test [4] it was -1.42 (inactive); in test [5], -0.397 (inactive).
Consider `COc1cc(Br)cc(C(O)C2C=CC3C(=O)N(C)C(=O)C3N2N2CCCCC2)c1OC` (stereo not given), for which the composite z-score was -0.274 in [1]; -0.39 in test [6]; -0.016 in test [7]; 0.167 with Torsin-1A (Homo sapiens) [8]; 0.0369 with Torsin-1A (Homo sapiens) [9]; -1.49 in test [10]. For the same molecule, the z-score in test [2] was 0.4 (inactive); in [3], -0.311 (inactive); in test [4], 0.822 (inactive); in test [5], 0.641 (inactive).
`COCCCNC(=O)[C@]1(CCC(=O)OC(C)(C)C)N=C(c2ccc(OCCCO)cc2)O[C@@H]1c1ccccc1CN=[N+]=[N-]`: the composite z-score in test [1] came to 0.297; in test [6] it was 1.24; in test [7], 0.287; with Torsin-1A (Homo sapiens) [8], 1.64; with Torsin-1A (Homo sapiens) [9] it was 1.58; in test [10] it was 0.233. Also, the z-score was 0.107 (inactive) in test [2], -0.514 (inactive) in [3], -0.459 (inactive) in test [4] and -1.18 (inactive) in [5].
As to `COc1cc2c(cc1OC)CN(C(=O)[C@@H]1[C@H]3C(=O)O[C@H](c4ccccc4)[C@H](c4ccccc4)N3[C@H](c3ccccc3OCCO)[C@@]13C(=O)Nc1ccc(C#CCCO)cc13)CC2`, the composite z-score in test [1] worked out at 0.283; in [6], 0.442; in [7] it was 0.196; with Torsin-1A (Homo sapiens) [8], 0.0499; in the test with Torsin-1A (Homo sapiens) [9] it was 0.344; in test [10], 1.13. Moreover, the z-score was -1.65 (inactive) in test [2], 0.219 (inactive) in test [3], 0.505 (inactive) in test [4] and -0.988 (inactive) in [5].

Source of the values: PubChem BioAssay.
